Data reported in PubChem BioAssay AID1159580 (chemical genetic matrix, 2015).
Where “and” joins values, the source holds several entries; their conditions need not be identical. Identical values can stand only once. The campaign covered roughly 5,500 compounds. About 2,000 (36%) were called active. About 18% were inconclusive and are not listed. Cut-off read from the data, not from the text of the source: active = normalized growth mostly below about 0.91 (no sharp cut-off); inconclusive = no clear call, values can overlap the other calls; inactive = mostly above about 0.92. The list shows a part of the results.

Assay: chemical genetic growth profiling, strain panel (AID 1159580);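 note: tested at 20 µM; growth read once vehicle control cultures reached saturation at 30 °C; 1 = growth at the plate median or of vehicle wells; lower values mean less growth of the strain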
Conditions: S. cerevisiae deletion strains, growth OD

Measured: normalized growth

COC(=O)C[C@H]1C2(C)CC34OC5(C)O[C@@]6([C@H](OC(C)=O)C(OC(C)=O)[C@]7(C)C(/C(=C(/O)C(C)C)C(=O)O[C@H]7c7ccoc7)[C@@]6(O5)[C@H](OC(C)=O)[C@@]3(O)C2OC(=O)C(C)C)[C@]14C (stereo partly drawn)
inactive: locus YAL021C, strain ccr4, hits give low values 1.01 | locus YAL026C, strain drs2, hits give low values 0.995 | locus YAL030W, strain snc1, hits give low values 0.997 | locus YBL061C, strain skt5, hits give low values 1.01 | locus YBR009C, strain hhf1, hits give low values 1.01 | locus YBR021W, strain FUR4, hits give low values 1.06 | locus YBR023C, strain chs3, hits give low values 1 | locus YBR171W, strain sec66, hits give low values 0.994 | locus YBR229C, strain ROT2, hits give low values 0.955 | locus YBR231C, strain swc5, hits give low values 1 | locus YBR279W, strain paf1, hits give low values 0.996 | locus YCL011C, strain gbp2, hits give low values 0.989 | locus YCL016C, strain dcc1, hits give low values 1.02 | locus YCL029C, strain bik1, hits give low values 1.01 | locus YCL061C, strain MRC1, hits give low values 1 | locus YCL069W, strain vba3, hits give low values 0.998 | locus YCR088W, strain abp1, hits give low values 0.992 | locus YDL005C, strain med2, hits give low values 0.982 | locus YDL035C, strain GPR1, hits give low values 0.976 | locus YDL040C, strain nat1, hits give low values 0.978 | locus YDL074C, strain BRE1, hits give low values 0.986 | locus YDL101C, strain DUN1, hits give low values 1 | locus YDL134C, strain PPH21, hits give low values 1.02 | locus YDL185W, strain tfp1, hits give low values 0.956 | locus YDL192W, strain arf1, hits give low values 0.986 | locus YDR001C, strain nth1, hits give low values 1 | locus YDR069C, strain doa4, hits give low values 1 | locus YDR101C, strain arx1, hits give low values 1 | locus YDR137W, strain rgp1, hits give low values 0.953 | locus YDR159W, strain sac3, hits give low values 0.975 | locus YDR162C, strain NBP2, hits give low values 0.973 | locus YDR195W, strain ref2 0.959 | locus YDR297W, strain sur2, hits give low values 1.02 | locus YDR318W, strain mcm21, hits give low values 0.994 | locus YDR334W, strain swr1, hits give low values 0.991 | locus YDR335W, strain msn5, hits give low values 0.993 | locus YDR388W, hits give low values 0.994 | locus YDR392W, strain spt3, hits give low values 1.05 | locus YDR502C, strain sam2, hits give low values 1.03 | locus YEL003W, strain gim4, hits give low values 0.995 | locus YEL037C, strain rad23, hits give low values 0.997 | locus YEL061C, strain CIN8 (second series), hits give low values 0.994 | locus YEL061C, strain CIN8, hits give low values 1 | locus YER015W, strain faa2, hits give low values 1.01 | locus YER016W, strain bim1, hits give low values 0.981 | locus YER110C, hits give low values 0.992 | locus YER111C, strain swi4, hits give low values 0.985 | locus YER155C, strain BEM2 (second series), hits give low values 1.01 | locus YER155C, strain BEM2, hits give low values 1.01 | locus YER167W, strain BCK2, hits give low values 0.99 | locus YFR010W, strain ubp6, hits give low values 0.982 | locus YGL078C, strain dbp3, hits give low values 0.98 | locus YGL086W, strain mad1, hits give low values 1.01 | locus YGL167C, strain pmr1, hits give low values 0.995 | locus YGL173C, strain kem1, hits give low values 0.997 | locus YGL227W, strain vid30, hits give low values 0.987 | locus YGL240W, strain doc1, hits give low values 0.975 | locus YGL248W, strain PDE1, hits give low values 0.997 | locus YGL253W, strain hxk2, hits give low values 0.975 | locus YGR078C, strain PAC10, hits give low values 1 | locus YGR135W, strain pre9, hits give low values 1.06 | locus YGR252W, strain gcn5, hits give low values 1.04 | locus YHR013C, strain ard1, hits give low values 1 | locus YHR027C, strain rpn1, hits give low values 1.02 | locus YHR030C, strain SLT2, hits give low values 0.947 | locus YHR079C, strain IRE1 (second series), hits give low values 0.997 | locus YHR079C, strain IRE1, hits give low values 0.983 | locus YHR094C, strain hxt1, hits give low values 0.998 | locus YHR129C, strain ARP1, hits give low values 1 | locus YHR142W, strain chs7, hits give low values 1 | locus YHR200W, strain rpn10, hits give low values 0.996 | locus YIL066C, strain RNR3, hits give low values 0.963 | locus YIL073C, strain SPO22, hits give low values 0.966 | locus YIL125W, strain kgd1, hits give low values 1 | locus YIR030C, strain dcg1, hits give low values 1 | locus YJL092W, strain hpr5, hits give low values 0.997 | locus YJL095W, strain BCK1 (second series), hits give low values 1 | locus YJL095W, strain BCK1, hits give low values 1.02 and 0.966 | locus YJL115W, strain asf1, hits give low values 0.989 | locus YJL129C, strain trk1, hits give low values 0.975 | locus YJL134W, strain LCB3, hits give low values 0.994 | locus YJL154C, strain vps35, hits give low values 1 | locus YJL164C, strain tpk1, hits give low values 1.01 | locus YJL166W, strain qcr8, hits give low values 0.983 | locus YJL168C, strain set2, hits give low values 1.01 | locus YJL187C, strain SWE1 (second series), hits give low values 1.01 | locus YJL187C, strain SWE1, hits give low values 1.01 | locus YJR066W, strain TOR1, hits give low values 0.928 | locus YJR075W, strain HOC1, hits give low values 1.02 | locus YKL009W, strain mrt4, hits give low values 0.979 | locus YKL068W, hits give low values 0.986 | locus YKL160W, strain elf1, hits give low values 1.01 | locus YKR001C, strain vps1, hits give low values 1 | locus YKR026C, strain gcn3, hits give low values 0.995 | locus YKR091W, strain srl3, hits give low values 0.996 | locus YLL001W, strain dnm1, hits give low values 1.02 | locus YLL026W, hits give low values 0.987 | locus YLL041C, strain sdh2, hits give low values 0.988 | locus YLR027C, strain aat2, hits give low values 1 | locus YLR039C, strain RIC1, hits give low values 0.863 | locus YLR058C, strain SHM2, hits give low values 0.987 | locus YLR102C, strain apc9, hits give low values 1 | locus YLR113W, strain HOG1, hits give low values 1.01 | locus YLR221C, strain rsa3, hits give low values 0.992 | locus YLR258W, strain gsy2, hits give low values 1.01 | locus YLR262C, strain YPT6 (second series), hits give low values 0.924 | locus YLR268W, strain sec22, hits give low values 0.986 | locus YLR320W, strain mms22, hits give low values 0.988 | locus YLR342W, strain FKS1, hits give low values 0.996 | locus YLR357W, strain rsc2, hits give low values 0.997 | locus YLR370C, strain arc18, hits give low values 0.99 | locus YLR371W, strain rom2, hits give low values 0.99 | locus YLR384C, strain iki3, hits give low values 0.994 | locus YLR418C, strain cdc73, hits give low values 1.07 | locus YML016C, strain PPZ1, hits give low values 0.995 | locus YML032C, strain rad52, hits give low values 0.982 | locus YML120C, strain ndi1, hits give low values 0.995 | locus YML124C, strain tub3, hits give low values 1.01 | locus YMR058W, strain fet3, hits give low values 1.01 | locus YMR078C, strain ctf18, hits give low values 0.998 | locus YMR125W, strain sto1, hits give low values 1.01 | locus YMR129W, hits give low values 0.997 | locus YMR205C, strain PFK2, hits give low values 0.992 | locus YMR223W, strain ubp8, hits give low values 1.02 | locus YMR231W, strain pep5, hits give low values 0.957 | locus YMR263W, strain SAP30, hits give low values 0.992 | locus YMR307W, strain GAS1, hits give low values 0.926 | locus YNL067W, strain RPL9B, hits give low values 1.02 | locus YNL071W, strain lat1, hits give low values 0.998 | locus YNL153C, strain GIM3, hits give low values 1.02 | locus YNL183C, strain NPR1, hits give low values 0.954 | locus YNL209W, strain ssb2, hits give low values 0.994 | locus YNL233W, strain BNI4, hits give low values 1.04 | locus YNL248C, strain rpa49, hits give low values 0.989 | locus YNL250W, strain rad50, hits give low values 0.987 | locus YNL271C, strain bni1, hits give low values 0.999 | locus YNL298W, strain CLA4, hits give low values 0.994 | locus YNL307C, strain MCK1, hits give low values 1.01 | locus YNL322C, strain KRE1 (second series), hits give low values 0.982 | locus YNR049C, strain mso1, hits give low values 0.994 | locus YNR052C, strain pop2, hits give low values 1.02 | locus YOL012C, strain htz1 1.3 | locus YOL147C, strain pex11, hits give low values 1.01 | locus YOR001W, strain rrp6, hits give low values 0.947 | locus YOR061W, strain CKA2, hits give low values 0.962 | locus YOR069W, strain VPS5, hits give low values 1 | locus YOR070C, strain gyp1, hits give low values 0.987 | locus YOR080W, strain dia2, hits give low values 0.977 | locus YOR083W, strain WHI5, hits give low values 1.02 | locus YOR106W, strain vam3, hits give low values 1.01 | locus YOR136W, strain idh2, hits give low values 1 | locus YOR144C, strain elg1, hits give low values 1 | locus YOR184W, strain ser1, hits give low values 0.987 | locus YOR231W, strain MKK1, hits give low values 0.981 | locus YOR265W, strain rbl2, hits give low values 0.994 | locus YOR270C, strain vph1, hits give low values 0.87 | locus YOR290C, strain snf2, hits give low values 0.979 | locus YOR316C, strain cot1, hits give low values 1.01 | locus YPL051W, strain arl3, hits give low values 0.999 | locus YPL078C, strain atp4, hits give low values 1.01 | locus YPL106C, strain sse1, hits give low values 1.06 | locus YPL240C, strain hsp82, hits give low values 0.99 | locus YPL256C, strain CLN2, hits give low values 0.98 | locus YPR119W, strain clb2, hits give low values 0.997 | locus YPR141C, strain kar3, hits give low values 0.969 | locus YPR163C, strain tif3, hits give low values 1.01 | locus YPR167C, strain met16, hits give low values 0.993 | strain wtn01, hits give low values 1
